Reference: PubChem BioAssay AID624296 (National Center for Advancing Translational Sciences (NCATS), 2012)
Screen size: about 350,000 compounds; about 9,900 (2.8%) were called active. Another 15% or so got no clear call; they are omitted. This is one part of a sample in which actives are shown more often than they occur. The call rests on the fitted dose curve; in most records, active means well fitted activation curve with a large enough effect; inconclusive means small, poorly fitted or top-dose-only effect; inactive means no such curve, though single readings can be large or run the other way.

Test: A quantitative high throughput screen for small molecules that induce DNA re-replication in MCF 10a normal breast cells. Further: nearly all actives have a fitted effect of over 50% in size. On activity, positive = re-replication: % of control where 0% means no effect.
Settings: MCF 10A DNA re-replication, Hoechst nuclear intensity, 48 h; series mostly up to 46.1 µM; activity, positive = re-replication: at the top concentration
Potency means the concentration at half of the fitted maximal effect.

Row | Structure (SMILES) | activity, positive = re-replication | Potency
1 | CC(C)Cn1c(SCC(=O)Nc2ccc(Cl)cc2F)nc(O)cc1=O | 4.29% (inactive) | –
2 | NC(=O)c1ccc(NC(=O)COC(=O)c2ccc([N+](=O)[O-])cc2)cc1 | 6.98% (inactive) | –
3 | COc1ccccc1-n1nnnc1SCC(=O)NC(=O)Cc1ccccc1 | -2.37% (inactive) | –
4 | O=C(Cn1cc(/C=N/NC(=O)c2cccc(C(F)(F)F)c2)c2ccccc21)Nc1ccc(F)cc1 | – | 20.6 µM (active)
5 | O=C1NCC(c2ccccc2)(c2ccccc2)C(=O)N1 | -6.97% (inactive) | –
6 | Cc1ccn2c(=O)c(NC(=O)c3cccc4ccccc34)c(C)nc2c1 | 3.52% (inactive) | –
7 | O=C(c1cccc(S(=O)(=O)N2CCCCCC2)c1)N1CCN(Cc2ccccc2)CC1 | 18.3% (inactive) | –
8 | COC(=O)[C@]1(Cc2ccccc2)N[C@H](CN(C)S(=O)(=O)c2ccc(F)cc2)[C@@H]2C(=O)N(Cc3ccccc3)C(=O)[C@@H]21 | 4.15% (inactive) | –
9 | Cc1sc2ncnc(N3CCC(C(=O)Nc4ccc(F)cc4Cl)CC3)c2c1C | 8.78% (inactive) | –
10 | COc1ccccc1N1CC(O)=C(c2nc3ccccc3s2)C1=N | -0.695% (inactive) | –
11 | CC1CCc2c(sc3nc4n(c(=O)c23)CCS4)C1 (stereo not given) | 4.82% (inactive) | –
12 | CCN1CCN(C(=O)CSc2ccc(C)cc2)CC1 | 0.479% (inactive) | –
13 | CCN(CC)c1ccc(/C=N/NC(=O)c2cnccn2)c(O)c1 | – | 18.4 µM (active)
14 | O=C(CC(O)(C(F)(F)F)C(F)(F)F)Nc1ccc(Cl)c(Cl)c1 | – | 5.8 µM (active)
15 | Cc1onc(-c2c(F)cccc2Cl)c1C(=O)Nc1cccc(S(=O)(=O)N2CCCCC2)c1 | – | 14.6 µM (active)
16 | Cc1ccc(Nc2nc(-c3ccc(O)cc3O)cs2)nc1 | 24.9% (inactive) | –
17 | CC(=O)NCCC(=O)Nc1nc(C)c(Cc2ccc3c(c2)OCO3)s1 | 6.4% (inactive) | –
18 | Cc1ccc(C(=O)CSc2ccccc2C(=O)O)cc1 | -0.299% (inactive) | –
19 | COc1ccc2nc(N3C(=O)C(O)=C(C(=O)c4ccco4)C3c3ccco3)sc2c1 (stereo not given) | 2.93% (inactive) | –
20 | Cc1ccc2nc(Nc3ccccc3)cc(C)c2c1 | -2.52% (inactive) | –
21 | COCC(=O)N(C)[C@H]1C[C@H]2c3cc(Oc4ccccc4C)ccc3CCN2C(=O)[C@H]1[C@H](C)O | -6.77% (inactive) | –
22 | C/C(=N\Nc1ccccc1)c1cccs1 | 4.69% (inactive) | –
23 | O=c1c2ccccc2nc2n1C1(CCCCC1)Cc1ccccc1-2 | – | 18.4 µM (active)
24 | Cc1ccc(NC(=O)C2CCC(C(C)(C)C)CC2)cc1S(=O)(=O)N1CCOCC1 (stereo not given) | – | 18.4 µM (active)
25 | O=C(NCC1CCCO1)c1cc(-c2ccccc2)nc2ccccc12 (stereo not given) | 7.3% (inactive) | –
26 | Cn1cc(/C=C/c2nc3ccccc3c(=O)n2-c2cccc([N+](=O)[O-])c2)c2ccccc21 | 10.5% (inactive) | –
27 | Cc1nc(-c2ccccc2)sc1C(=O)/C=C/N(C)C | -0.119% (inactive) | –

Row | Structure (SMILES) | activity, positive = re-replication | Potency
28 | N#CCCN(C(=O)COC(=O)c1ccc2c(c1)OCCO2)c1ccccc1 | -3.14% (inactive) | –
29 | CC(=C/c1ccccc1)/C=N/NC(=O)c1cc(C)oc1C | 10.6% (inactive) | –
30 | Cc1ccc(S(=O)(=O)N(C)CC(=O)NCC(c2ccc(F)cc2)N2CCOCC2)cc1 (stereo not given) | -1.57% (inactive) | –
31 | COc1cc(COCC(O)CN2CCN(Cc3ccc4c(c3)OCO4)CC2)cc(OC)c1OC (stereo not given) | -4.04% (inactive) | –
32 | O=C(O)c1ccc(Cn2c(=S)[nH]c3cc(Cl)ccc3c2=O)cc1 | -9.11% (inactive) | –
33 | O=C1c2ccccc2C(=O)C1c1ccccc1F | 1.07% (inactive) | –
34 | O=C1NCC(Nc2ccccc2)C(=O)N1 (stereo not given) | -0.53% (inactive) | –
35 | COc1ccc(CCNc2nc(-c3cccc(NC(C)=O)c3)cs2)cc1OC | 28.6% (inactive) | –
36 | COc1ccc(/C=C/C(=O)Nc2c(C)nn(C)c2C)cc1COc1ccc(Br)cc1 | – | 4.61 µM (active)
37 | CN(c1ccccc1)S(=O)(=O)c1cc(C(=O)OCC(=O)N2CCN(C(=O)c3ccco3)CC2)ccc1Cl | 1.62% (inactive) | –
38 | COC1C(CO)OC(n2cnc3c(=S)nc(N)[nH]c32)C1O (stereo not given) | 11.1% (inactive) | –
39 | CCCC(CNC(=O)COC(=O)C1=NNC(=O)CC1)c1ccc(Cl)cc1Cl (stereo not given) | -31% (inactive) | –
40 | O=c1cc(N2CCN(Cc3ccccc3)CC2)c(-c2ccccc2)n[nH]1 | 1.62% (inactive) | –
41 | COC(=O)c1ccc(CSc2nnc(N)s2)o1 | 2.09% (inactive) | –
42 | NC(=O)c1ccccc1N(Cc1ccccc1)S(=O)(=O)c1ccccc1 | 8.11% (inactive) | –
43 | COc1ccc(NC(=O)c2cccc(NC(=O)c3ccco3)c2)c(OC)c1 | -2.17% (inactive) | –
44 | O=C1OC(Oc2ccc(Br)cc2)(c2ccccc2)c2ccccc21 (stereo not given) | – | 11.6 µM (active)
45 | COc1ccc2nc(SCC(=O)Nc3c(C)cc(C)cc3C)[nH]c2c1 | -1.39% (inactive) | –
46 | COc1cc(OC)c(C(=O)NNC(=O)c2ccccc2-n2cccc2)cc1OC | 4.63% (inactive) | –
47 | CCn1c(=O)cc(SCC(=O)NCCC2=CCCCC2)c2ccccc21 | 1.51% (inactive) | –
48 | CC(C)c1ccc(S(=O)(=O)N2CCN(C(C)C(=O)NC3CCCC3)CC2)cc1 (stereo not given) | 18.7% (inactive) | –
49 | COc1ccc(NS(=O)(=O)c2cc(NC(=O)COc3ccccc3F)ccc2OC)cc1 | 5.57% (inactive) | –
50 | Cc1cc(C)nc(N/N=C/c2ccc([N+](=O)[O-])o2)n1 | -1.22% (inactive) | –
51 | COc1ccc([C@H]2CC(=O)C=C(c3ccc(OC(F)(F)F)cc3)C2)cc1OC | 6.41% (inactive) | –
52 | O=C(Nc1cccc2ncccc12)c1ccc(-c2ccc(Cl)cc2Cl)o1 | 15.5% (inactive) | –
53 | Cc1ccc(N/C=C/C(=O)c2ccccc2)cc1C | 23.9% (inactive) | –
54 | COc1cc(NC(=O)COC(=O)c2cc(S(=O)(=O)N3CCOCC3)ccc2F)cc(OC)c1 | 3.72% (inactive) | –

Row | Structure (SMILES) | activity, positive = re-replication | Potency
55 | CC1CCCCC12NC(=O)N(CC(=O)N1CCN(c3ccccc3)CC1)C2=O (stereo not given) | 0.565% (inactive) | –
56 | COc1ccccc1S(=O)(=O)NCc1ccc(C(=O)N(C)Cc2ccc(F)cc2)cc1 | -3.7% (inactive) | –
57 | COc1ccc(C2=Nn3c(nnc3-c3ccccc3OC)SC2)cc1OC1CCCC1 | – | 0.651 µM (active)
58 | Cc1sc(NC(=O)C2=COCCO2)c(C#N)c1C | 1.25% (inactive) | –
59 | CC(NC(=O)CN(C)S(=O)(=O)c1ccc(F)cc1)C1CC2CCC1C2 (stereo not given) | 5.27% (inactive) | –
60 | CCOc1cc(CN2CCCC(CO)(Cc3ccc(F)cc3F)C2)ccc1OC (stereo not given) | – | 3.66 µM (active)
61 | COc1ccc(S(=O)(=O)N(C)C[C@@H]2Oc3ccc(NC(=O)Nc4c(C)noc4C)cc3C(=O)N([C@H](C)CO)C[C@@H]2C)cc1 | 1.93% (inactive) | –
62 | COC(=O)[C@]1(Cc2ccccc2)N[C@H](CN(C)S(=O)(=O)c2ccc(OC(F)(F)F)cc2)[C@@H]2C(=O)N(C)C(=O)[C@@H]21 | -0.207% (inactive) | –
63 | CCC(=O)c1ccc(OCC(=O)N(CC)CC2COc3ccccc3O2)cc1 (stereo not given) | 2.74% (inactive) | –
64 | O=C(NCc1ccccc1)c1ccc(S(=O)(=O)Nc2cccc(C(F)(F)F)c2)cc1 | 4.4% (inactive) | –
65 | O=C(N/N=C/c1ccc([N+](=O)[O-])o1)c1cccc(S(=O)(=O)N2CCOCC2)c1 | -0.655% (inactive) | –
66 | Cc1c(CC(=O)NCCCCCC(=O)O)c(=O)oc2cc3occ(-c4ccccc4)c3cc12 | 5.09% (inactive) | –
67 | CCOC(=O)c1ccccc1NC(=O)COC(=O)C(Cc1c[nH]c2ccccc12)NC(C)=O (stereo not given) | 0.288% (inactive) | –
68 | O=C(OCc1ccccc1)c1ccc(O)cc1 | 0.461% (inactive) | –
69 | CC(=NNC(=O)c1ccc2nc[nH]c2c1)c1ccc(Br)cc1 | 0.489% (inactive) | –
70 | COc1cc2ccccc2cc1C(=O)Nc1ccccc1C | 0.228% (inactive) | –
71 | O=C(Nc1cccnc1)c1ccc(Cl)cc1[N+](=O)[O-] | 19.5% (inactive) | –
72 | Cc1nn(-c2ncccn2)c2c1C(=O)CC(C)(C)C2Br (stereo not given) | 3.7% (inactive) | –
73 | C=CC[C@@H](CC(=O)N[C@H](CO)Cc1ccccc1)C(=O)N[C@H](C)COC(=O)[C@@H](CC=C)Cc1ccc(F)cc1 | 17.3% (inactive) | –
74 | c1ccc(CSc2ncnc3c2sc2nc(N4CCOCC4)c4c(c23)CCCC4)cc1 | 7.01% (inactive) | –
75 | CN1C(=O)c2ccc(NC(=O)c3c(F)c(F)c(F)c(F)c3F)cc2C1=O | 5.85% (inactive) | –
76 | Cc1ccsc1C(=O)NC1CCCCC1C (stereo not given) | 4.61% (inactive) | –
77 | COc1ccc(/C=C/C(=O)Nc2cccnc2)cc1OC | -3.51% (inactive) | –
78 | COc1ccc(CCc2nc(-c3cccs3)no2)cc1 | 20.4% (inactive) | –
79 | COc1ccc(CNC(=O)COc2ccccc2C(=O)c2cnn(-c3ccccc3)c2)cc1OC | – | 13 µM (active)
80 | Cc1ccc(CC(=O)Nc2ccc(S(=O)(=O)N3CCOCC3)cc2)cc1C | -4.17% (inactive) | –
81 | CC(C)(CNC(=O)c1ccc(Cl)c(S(=O)(=O)N2CCc3ccccc3C2)c1)N1CCOCC1 | – | 5.8 µM (active)

Row | Structure (SMILES) | activity, positive = re-replication | Potency
82 | COc1cc(/C=N/Nc2ccc(C)cc2)cc(Br)c1O | – | 25.9 µM (active)
83 | Cc1ccc(OCC(=O)N2CCN(S(=O)(=O)c3ccc(Cl)s3)CC2)cc1C | 3.45% (inactive) | –
84 | Cc1nc2cc(C(F)(F)F)ccc2n1CCNc1nc(-c2cc(Cl)c(N)c(Cl)c2)cs1 | – | 23.1 µM (active)
85 | CC1Sc2ccc(C(=O)NCc3ccccc3Cl)cc2NC1=O (stereo not given) | -4.42% (inactive) | –
86 | O=c1ccc2c(-c3ccccc3S(=O)(=O)O)c3ccc(O)c(O)c3oc-2c1O | -16.3% (inactive) | –
87 | Cn1c(=O)c2c(ncn2CCc2ccccc2)n(C)c1=O | 0.307% (inactive) | –
88 | CC(C)(C)c1ccc(C(=O)NCCn2c(N)c(C#N)c3nc4ccccc4nc32)cc1 | – | 7.31 µM (active)
89 | CCOC(=O)C1=C(NC(=S)NC(=O)c2ccccc2)c2ccccc2CC1(C)C | – | 4.11 µM (active)
90 | O=C(Nc1ccc(NC(=O)c2cccs2)cc1)c1ccc2ccccc2c1 | -27.2% (inactive) | –
91 | Cc1ccc(C(=O)NCCNC(=O)c2ccccc2)cc1 | -1.61% (inactive) | –
92 | CCOc1c(OC)cccc1C(=O)NCC1(c2ccccc2)CCCC1 | – | 20.6 µM (active)
93 | CC1C(C)N(C(=O)CCl)c2ccccc2N1C(=O)CCl (stereo not given) | – | 7.31 µM (active)
94 | COc1cccc(CC2(CO)CCN(Cc3cnc(-c4cccc(C)c4)nc3)CC2)c1 | 16.8% (inactive) | –
95 | COc1ccc(CNC(=O)COC(=O)c2sccc2C)cc1OC | -0.751% (inactive) | –
96 | COc1ccc(-c2cc(C(=O)N(C)Cc3ccccc3)c3ccccc3n2)cc1 | – | 3.66 µM (active)
97 | O=C(NCc1cccnc1)c1cn(-c2ccccc2)nc1-c1cccs1 | -3.9% (inactive) | –
98 | O=C(c1ccc(Cl)c(S(=O)(=O)N2CCCCCC2)c1)N1CCN(c2ccc(O)cc2)CC1 | 13.3% (inactive) | –
99 | CC[C@]1(C(=O)OC)[C@H]2C(=O)N(Cc3ccccc3)C(=O)[C@H]2[C@H]2CN=C(SCc3ccc(Cl)cc3)N21 | 4.81% (inactive) | –
100 | COc1ccc(/C=N/NC(=O)c2ccccc2)cc1OS(=O)(=O)c1ccccc1 | – | 20.6 µM (active)
101 | CC(=O)Nc1ccc(OCC(O)CN2CCN(c3ccccc3Cl)CC2)cc1 (stereo not given) | 9.34% (inactive) | –
102 | CC(=O)Nc1cccc(-c2cnc3ccccc3n2)c1 | -6.84% (inactive) | –
103 | FC(F)(F)c1cc(-c2ccco2)nc(NCc2ccc(Cl)cc2)n1 | – | 16.4 µM (active)
104 | O=C(NNc1ccccc1Cl)C(O)(c1cccc(C(F)(F)F)c1)c1cccc(C(F)(F)F)c1 | – | 16.4 µM (active)
105 | CCC(C)N1C(=O)S/C(=C/c2ccc(Sc3nc4ccccc4[nH]3)o2)C1=O (stereo not given) | – | 8.2 µM (active)
